Reference: PubChem BioAssay (NCI)
The panel holds about 83,000 compounds, 20% with a hit somewhere; the sample as a whole holds those more often.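 Treatment: one concentration, 48 hours, 96-well format. Scoring: percent growth, with anything below 10 considered active.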 A number with no mark means an inactive call. Activity calls are given as the source filed them.

Legend:
Experiment in all cases: NCI-60 one-dose screen, 48 h (100 = growth as untreated, 0 = no growth, -100 = all killed)
SK-MEL-2 melanoma = conditions: 10 µM unless noted
EKVX NSCLC = conditions: 10 µM unless noted
SN12C renal = conditions: 10 µM unless noted
TK-10 renal = conditions: 10 µM unless noted
ACHN renal = conditions: 10 µM unless noted
CAKI-1 renal = conditions: 10 µM unless noted
A498 renal = conditions: 10 µM unless noted
MOLT-4 leukemia = conditions: 10 µM unless noted
RPMI-8226 leukemia = conditions: 10 µM
OVCAR-8 ovarian = conditions: 10 µM unless noted
OVCAR-5 ovarian = conditions: 10 µM unless noted
OVCAR-4 ovarian = conditions: 10 µM unless noted
SK-OV-3 ovarian = conditions: 10 µM
IGROV1 ovarian = conditions: 10 µM unless noted
OVCAR-3 ovarian = conditions: 10 µM unless noted
NCI/ADR-RES ovarian = conditions: 10 µM unless noted
CCRF-CEM leukemia = conditions: 10 µM unless noted
SR leukemia = conditions: 10 µM unless noted
HS 578T breast = conditions: 10 µM unless noted
UO-31 renal = conditions: 10 µM unless noted

Row | SMILES | growth (SK-MEL-2 melanoma) | growth (EKVX NSCLC) | growth (SN12C renal) | growth (TK-10 renal) | growth (ACHN renal) | growth (CAKI-1 renal) | growth (A498 renal) | growth (MOLT-4 leukemia) | growth (RPMI-8226 leukemia) | growth (OVCAR-8 ovarian) | growth (OVCAR-5 ovarian) | growth (OVCAR-4 ovarian) | growth (SK-OV-3 ovarian) | growth (IGROV1 ovarian) | growth (OVCAR-3 ovarian) | growth (NCI/ADR-RES ovarian) | growth (CCRF-CEM leukemia) | growth (SR leukemia) | growth (HS 578T breast) | growth (UO-31 renal)
1 | COc1ccc2nc(-n3nc(C)cc3C)c(-n3nc(C)cc3C)nc2c1 | 111% | 91.7% | 104% | 113% | 113% | 93.4% | 96.7% | 104% | 102% | 126% | 103% | 111% | 113% | 113% | 126% | 100% |  |  |  | 
2 | CCN(CC)c1ccc2c(c1)OS(=O)(=O)N=C2 | 113% | 88% | 100% | 101% | 102% | 94.7% |  | 110% | 104% | 107% | 99.9% |  |  | 97.5% | 114% | 95.6% | 106% | 93.3% | 110% | 
3 | CCN(c1ccc(C(=O)N2CCN(c3ccccc3)CC2)cc1)S(C)(=O)=O | 100% |  | 103% | 88.7% | 109% | 96.3% | 87.9% | 95.8% | 102% | 103% | 109% | 107% | 106% | 107% | 106% | 108% | 100% | 90.2% | 105% | 90.2%
4 | O=C(CCCCCCC(=O)Nc1ccc2c(c1)/C(=C/c1ccc[nH]1)C(=O)N2)NO | 37% |  | 12.2% | 5.62% (active) | 4.49% (active) | 2.67% (active) | -59.3% (active) | 4.16% (active) | -19.5% (active) | 11.2% | 0.698% (active) | 23.7% | 12.2% | -4.96% (active) | -57.8% (active) | 35.7% | 6.86% (active) | 4.1% (active) | 9.71% (active) | 6.77% (active)
5 | COC(=O)c1c2c(c(C)[n+]([O-])c1C)C(=O)C=C(NCc1cccc(OC)c1)C2=O | -64.6% (active) | -68.7% (active) | -93.4% (active) | 4.5% (active) | -81.5% (active) | -32.6% (active) |  | -45.9% (active) | -35.5% (active) | -23.7% (active) | -90.3% (active) |  |  | -64% (active) | -51% (active) | -25.6% (active) | -17.1% (active) | -8.2% (active) | -22.2% (active) | 
6 | Cc1nc2cc(Nc3nc(Nc4ccc(F)cc4)nc(N4CCCC4)n3)ccc2n1Cc1ccccc1 | -58% (active) |  | -62.9% (active) | -55.8% (active) | 11.5% | -14.4% (active) | -19.3% (active) | -30.7% (active) | -47.4% (active) | -35.2% (active) | -54.8% (active) | 4.79% (active) | -2.81% (active) | -6.78% (active) | -84% (active) | -28% (active) | -30.4% (active) | -27.9% (active) | 30.6% | -68.7% (active)
7 | N#CCCN1CCN(CCC#N)C1=S | 93.4% | 102% | 95.2% | 98.1% | 102% | 86.4% | 87.9% | 103% | 111% | 98.1% | 101% | 108% | 108% |  | 110% | 102% | 111% |  | 104% | 
8 | COc1ccc(-n2ncc3c4nc(OC)c(S(=O)(=O)c5ccccc5)cc4ccc32)cc1 | 65.9% |  | 93% | 88.2% | 44.2% | 88.7% | 43.3% | 98.4% | 95% | 52.7% | 91.3% | 45.5% | 55.8% | 92% | 77.2% | 73.4% | 103% | 85.9% | 43.5% | 76.4%
9 | COc1cccc(OC(=O)c2ccccc2)c1OC(=O)c1ccccc1 | 57.6% | 95.4% | 76.7% | 87.7% | 98.3% | 75.2% | 88.9% | 79.5% | 68.6% | 91.6% | 99.4% | 100% | 90.4% |  | 68.5% | 9.73% (active) | 87.6% |  | 86.9% | 
10 | COC(=O)c1c2c(c(C)[n+]([O-])c1C)C(=O)C=C(NCc1cccc(Cl)c1)C2=O | -32.8% (active) | -57.3% (active) | -90.7% (active) | 14.5% | -44.8% (active) | -14.3% (active) |  | -34.8% (active) | -31.9% (active) |  | -87.2% (active) |  |  | -53.9% (active) | -35.7% (active) | -12.7% (active) | -11.2% (active) | 1.95% (active) | -23.2% (active) | 
11 | Cc1nc2cc(Nc3nc(NCCN)nc(Nc4ccc(F)cc4)n3)ccc2n1Cc1ccccc1 | 90.5% |  | 85.1% | 101% | 96.8% | 94.2% | 67.4% | -14.4% (active) | -45% (active) | 89.1% | 106% | 77% | 95.5% | 81.4% | 86.7% | 103% | -13.7% (active) | -26.5% (active) | 102% | 89.3%
12 | COc1ccc(/C=C2\Oc3cc(C)c(Cl)cc3C2=O)cc1OC | 109% | 94% | 95% | 112% | 97.9% | 87.2% |  | 91% | 89.9% | 102% | 98.3% | 82.3% |  | 103% | 108% | 107% | 87.4% | 73.2% | 109% | 
13 | CC(=O)Nc1ccc(S(=O)(=O)N/N=C\c2ccc(Cl)c(Cl)c2)cc1 | 90.6% | 99.7% | 99.1% | 93.2% | 98.5% | 91.5% | 72.7% | 100% | 92.5% | 103% | 108% |  | 105% |  | 111% | 103% | 92.8% |  | 103% | 
14 | Brc1ccccc1Nc1ccc2nnc(-c3ccncc3)n2n1 | 98% |  | 101% | 114% | 97% | 87.1% | 101% | 92.6% | 91.1% | 100% | 101% | 104% | 102% | 93.6% | 103% | 99.8% | 85% | 61.7% | 109% | 82.1%
15 | O=c1oc2ccccc2cc1-c1csc(N=Nc2c(O)[nH]c3ccc(Br)cc23)n1 | 107% | 95.8% | 98.7% | 111% | 97.9% | 93.4% |  | 120% | 109% | 102% | 97.6% |  |  | 99.8% | 108% | 103% | 97.2% | 114% | 93.3% | 
16 | COc1ccc(/C=C(\C#N)c2cc3ccccc3n2C)cc1 | 67% | 39.1% | 44.7% |  | 45.5% | 33.5% | -12.9% (active) | 17.4% |  | 34.2% | 39.7% | 37.1% |  | 34.7% | -34.3% (active) | 8.82% (active) | 18.3% | 18.7% | 2.89% (active) | 
17 | COc1ccc(/C=C(\C#N)c2ccc(OC)cc2)cc1 | 54.4% | 92.2% | 67.5% | 76.7% | 88.3% | 64.7% | 46.6% | 56.9% | 55.8% | 81.9% | 85.1% | 81.8% | 74.9% |  | 62.6% | 4% (active) | 55.6% |  | 86.3% | 
18 | NC1=NC(c2ccccc2OS(=O)(=O)c2ccc(Br)cc2)n2c(nc3ccccc32)N1 (centres undefined) | 101% | 99.1% | 87.7% | 99% | 94.5% | 104% | 101% | 79.3% | 69.8% | 88.3% | 99% | 110% | 105% | 81.8% | 94.6% |  |  |  | 101% | 
